KKLEB cytotox: reduces viability of KKLEB cystic fibrosis airway cells; KKLEB CF airway cells viability, ATPlite luminescence, overnight; active compounds read low; cells stimulated with P. aeruginosa culture filtrate; activity change (cytotoxicity), % at 5 µM; 360,000 compounds, 0.36% hits; AID 602141;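 active means corrected activity change at or below -50% at 5 µM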
Peg3 promoter: inhibitors of Peg3 promoter | inhibition, % at 20 µM | HeLa PEG-Prom luciferase reporter, luminescence, overnight | 360,000 compounds, 1.7% hits;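 active means inhibition of at least 50% at 20 µM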
CF NFkB inh: cystic fibrosis NF-kB activation inhibition; KKLEB NF-kB-GFP reporter, PAF-induced, GFP fluorescence overnight; inhibition, % at 5 µM; 360,000 compounds, 0.86% hits;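 active means at least 50% inhibition at 5 µM, scaled per plate between neutral and stimulator controls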;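 further: PAF is a Pseudomonas aeruginosa culture filtrate used as stimulus; plate controls were PAF-stimulated DMSO wells for no effect and unstimulated DMSO wells for full effect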
TROY signal inh: inhibitors of TROY-dependent NF-kB signaling; Q293 LMP1-TROYcd NF-kB luciferase reporter, 4 h; inhibition, % at 10 µM; 360,000 compounds, 0.98% hits; AID 1347056;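 active means compounds whose plate-normalised and pattern-corrected inhibition of the luciferase reporter signal at the single screening dose is 50% or more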
TWEAK Fn14 block: blocks TWEAK-Fn14 interaction in a reporter cell assay; TWEAK-stimulated Fn14 reporter cells, luciferase luminescence, 8 h; inhibition, % at 10 µM; 360,000 compounds, 2% hits; AID 1159606; in the data active means inhibition above about 50%
HIF-2a inh: blocks HIF-2a reporter activity. 786-0 RCC cells HIF-2a reporter, luciferase luminescence, overnight. inhibition, % at 18.8 µM. 360,000 compounds, 0.72% hits. AID 624352;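 active means inhibition of the luminescence signal of 40% or more relative to plate controls, in a single-dose primary screen at 18.75 µM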
* marks the source's active call; other numbers are inactive results; / = no result given. A selection: hits, their analogues and other compounds. The true share with any hit is near 4%.

SMILES	KKLEB cytotox	Peg3 promoter	CF NFkB inh	TROY signal inh	TWEAK Fn14 block	HIF-2a inh
C#CCOCCOCCOCCNc1nc(N2CCOCC2)nc(N2CCN(C(=O)[C@H](C)n3cc(CCC(=O)O)nn3)CC2)n1	1.9	-4.1	-13.8	-2.8	4.1	9.2
O=C(CCl)N(c1ccccc1)c1ccccc1	-14.9	46.7	55.8*	8.9	26.4	20.3
Cc1ccccc1CC(=O)NC1CCCCCC1	-2.6	-6.3	-6.1	-20.7	87.2*	-3.1
Cc1ccc(-c2nn(-c3ccccc3)cc2CNCc2ccccc2)cc1	-15.7	52.9*	10.6	-12.0	-29.8	-15.9
COc1ccc(Br)cc1/C=N/NC(=O)c1ccc(COc2ccc3c(c2)CCC3)o1	-13.3	-5.0	13.6	-46.9	-23.3	-25.9
C#CC[N+](C)(C)CCCCCCCCCCCC	-43.1	87.3*	46.4	29.0	19.4	38.7
O=c1cc(NCCCO)c2ccccc2o1	13.4	4.8	-12.9	-2.2	11.1	15.7
CCCCNC1C(CC)C(CCC)C(C#N)(C#N)C1(C#N)C#N (stereo not drawn)	-31.1	26.6	80.7*	17.0	55.6*	16.8
O=C(c1ccc(C(F)(F)F)cc1)N1CCC(=O)N(C(CO)Cc2ccccc2)CC1 (stereo not drawn)	4.4	-0.1	18.6	-28.8	70.3*	3.6
Cc1ccc2c(c1)C1CN(C)CCC1N2C(=O)COc1ccc(N(C)C(=O)c2ccccc2)cc1 (stereo not drawn)	-6.9	-10.9	6.1	7.2	-0.1	-5.3
CC(OC(=O)CNC(=O)c1sc2ccccc2c1Cl)c1ccccc1 (stereo not drawn)	-2.9	-40.5	7.6	-8.2	-42.4	-32.9
O=C(O)c1ccccc1C(=O)Nc1ccc(Oc2cccc3ccccc23)cc1	19.8	20.4	7.1	71.0*	87.8*	78.3*
CS(=O)(=O)N1CCCC(C(=O)NCCc2ccccc2)C1 (stereo not drawn)	-0.7	-2.3	2.1	34.6	68.7*	9.4
Cc1ccc(S(=O)(=O)Cc2ccc(C(=O)NCCCN3CCN(C)CC3)o2)cc1	2.1	-156.8	0.5	75.8*	84.4*	27.2
Cc1cccc(C(=O)NCC(=O)NC(C)CCc2ccccc2)c1 (stereo not drawn)	8.0	14.9	-17.7	0.6	14.1	14.2
CN(C)CC(O)c1ccc(C=Cc2ccc(Cl)cc2)cc1 (stereo not drawn)	-13.4	103.5*	35.9	-27.4	-100.2	-263.2
Cc1cc(C)c2cc(C#N)c(N3CCCN(C(=S)NCCCN(C)C)CC3)nc2c1	3.6	104.1*	3.5	9.8	-3.7	10.1
COc1cc(OC)c(OC)cc1/C=N/n1c(C)nc2ccccc2c1=O	2.6	-0.2	3.9	12.6	96.9*	18.9
Cc1cccc(C)c1NC(=O)C(c1ccnc2ccccc12)N1CCN(C)CC1 (stereo not drawn)	/	/	/	/	/	-12.2
O=C(c1cc(-c2ccc(Br)cc2)n[nH]1)N1CCN(C(=O)c2ccccc2Br)CC1	1.4	10.6	-25.1	4.3	-33.2	-6.2
CCn1c(=N)n(CC(=O)c2cccc([N+](=O)[O-])c2)c2ccccc21	-9.8	-235.8	-32.5	-39.1	-42.5	-275.8
Cc1ccc(NC(=O)c2noc3c2CCC3)cc1C	-1.4	-46.6	-2.6	15.1	56.2*	-131.0
CCOc1ncccc1C(=O)Nc1ccc(C)c(S(=O)(=O)N2CCCCCC2)c1	-5.3	19.7	8.5	27.6	62.6*	10.9
COc1ccc(C(c2c(NC(=O)c3ccco3)sc(C)c2C)N2CCOCC2)cc1OC (stereo not drawn)	6.8	4.3	-28.7	-29.9	6.8	-0.8
NC(c1csc(NC(=O)Nc2cccc(Cl)c2)n1)C1CCCCC1 (stereo not drawn)	-12.1	91.9*	32.5	0.9	-3.9	5.4
O=C1NC[C@H](CC2CCCCC2)N(CCc2cc(C(F)(F)F)cc(C(F)(F)F)c2)C1=O	/	/	/	3.9	2.8	8.7
Cn1c(CSCc2ccc(Cl)c(Cl)c2)nnc1SCC(=O)Nc1nccs1	6.2	30.5	13.2	19.6	50.7*	13.2
O=C(c1cn(Cc2ccccc2)nc1-c1cccnc1)N1CCN(Cc2c(F)cccc2Cl)CC1	-31.1	18.0	27.3	20.5	0.3	15.0

Compound activity: PubChem, Sanford-Burnham Center for Chemical Genomics
